The results in this text go back to PubChem BioAssay AID540276 (National Center for Advancing Translational Sciences (NCATS), 2011).

Each structure is given as a SMILES string. About 5,400 (1.8%) of roughly 300,000 compounds were called active. About 28% were inconclusive and are not listed. Only a selection was taken, and actives are over-represented in it overall. Values without a mark were called inactive. Calls come from the whole dose curve; tested in HEK293 cells.
% is set by controls: 0 for no effect and ±100 for the full control effect; potency is the fitted concentration of half-maximal effect.

This assay in a line: qHTS for inhibitors of binding or entry into cells for Marburg Virus. Conditions: Marburg virus pseudotyped entry inhibition, cell reporter; series mostly up to 37.8 µM; activity change, negative = inhibition: at the top concentration.
On to `COc1ccc(OC)c(NC(=O)CN2CCN(C(=O)c3ccco3)CC2)c1`, for which the “activity change, negative = inhibition” value was 10.5%. Regarding `Cc1ccc(NS(=O)(=O)c2ccc(C)c(NC(=O)COc3ccc4ccccc4c3)c2)c(C)c1`, the Potency was 11.2 µM (active).

Regarding `CCOc1ccc(C2C(C(=O)O)c3ccccc3C(=O)N2CCN2CCOCC2)cc1` (stereo unspecified), the “activity change, negative = inhibition” value is 4.39%. On the same count and under the same terms, for `CC(NCC(=O)Nc1ccccc1C(=O)NC1CC1)c1ccccc1Cl` (stereo unspecified) the value was -20.8%; for `COc1ccccc1C(=O)OCC(=O)Nc1cccc(S(=O)(=O)NC2=NCCCCC2)c1`, 5.55%. In the case of `O=C(NN=Cc1ccccc1O)NN=Cc1ccccc1O`, the Potency is 3.98 µM (active). For the molecule `c1ccc2c(c1)[I+]c1ccccc1-2`, the Potency was 0.282 µM (active). In the case of `CCCC(C(=O)OCCN(CC)CC)(c1ccccc1)c1ccccc1`, the Potency is 10 µM (active). Take `CCC(=O)Nc1ccc(S(=O)(=O)Nc2c(NC)c3ccccc3oc2=O)cc1`: the “activity change, negative = inhibition” value was -29.2% [at 46.1 µM]. As for `CCOC(=O)c1ccc(N2C(=O)c3n[nH]c(-c4ccco4)c3C2c2ccc(O)cc2)cc1` (stereo unspecified), the Potency was 11.2 µM (active). `CN(Cc1ccccc1Cl)C(=O)C1CCC(=O)N(CCc2cccc(F)c2)C1` (stereo unspecified): the “activity change, negative = inhibition” value is -1.51%. Turning to `CC(=O)OC1C2(CC3N4C(=O)C5(CO)SSC4(CC31O)C(=O)N5C)OC(C)C(C)(C)C2=O` (stereo unspecified), the Potency was 1.41 µM (active).

On to `COc1cc(-n2c(=S)[nH]c3ccc(C)cc3c2=O)c(Cl)cc1Cl`, for which the Potency is 5.62 µM (active).

As to `CCCCCOc1ccc(CSC2=NCCN2)cc1[N+](=O)[O-]`, the “activity change, negative = inhibition” value is -35.4%. For the molecule `CC1CC(C)CN(CCC(=O)Nc2ccc3c(c2)CCC3)C1` (stereo unspecified), the Potency was 7.3 µM (active). As to `CC(=O)NCCC(=O)Nc1nc(-c2ccc3c(c2)OCCO3)cs1`, the “activity change, negative = inhibition” value was -1.66% [at 46.1 µM]. Still for that read-out and setting: for `Cc1cc(Br)ccc1NC(=O)CN(C)C(=O)CN1C(=O)NC2(CCCC2)C1=O` the value was -2.22%.

`O=[N+]([O-])c1cc2ccccc2nc1-c1ccccc1`: the “activity change, negative = inhibition” value is 16.2% [at 46.1 µM]. As for `Cc1cccc2[nH]c(CN(C)C(=O)C3CCC(=O)N(CCc4ccccc4)C3)nc12` (stereo unspecified), the “activity change, negative = inhibition” value was 4.9%. Still for that read-out and setting: for `CCc1ccccc1NC(=S)N(CCN1CCCCCC1)Cc1ccco1` the value was 3.1% [at 46.1 µM].

Take `CCc1ccc(NC(=O)C(=O)NNC(=O)c2cccs2)cc1`: the “activity change, negative = inhibition” value was 3.2% [at 46.1 µM]. On to `Cc1noc(COc2ccccc2OCC(O)CNC(C)(C)C)n1` (stereo unspecified), for which the “activity change, negative = inhibition” value is -7.5%. As for `COc1ccc(N=C2C=CC(=O)O2)cc1`, the “activity change, negative = inhibition” value was -4.62% [at 46.1 µM]. Regarding `COc1ccccc1C(=O)N(C1=NC(C)CS1)c1ccc(Cl)cc1` (stereo unspecified), the “activity change, negative = inhibition” value was -6.31% [at 46.1 µM]. As to `Cc1ccc(S(=O)(=O)N2CCC(C(=O)N3CCCCCCC3)CC2)cc1`, the “activity change, negative = inhibition” value was 6.29% [at 46.1 µM]. Regarding `CC(C)C(=O)OCC(=O)Nc1ccc2c(c1)CCC2`, the “activity change, negative = inhibition” value is -11% [at 46.1 µM]. On the same count and under the same terms, for `Cc1ccc(N2CC(C(=O)N3CCC4(CC3)CC(=O)c3ccccc3O4)CC2=O)cc1C` (stereo unspecified) the value was -13.8%. Consider `COc1ccc(NS(=O)(=O)c2ccc(Oc3c(C#N)cccc3C#N)cc2)cc1`, for which the Potency is 2.82 µM (active).

On to `Cc1ccc2[nH]c(=O)c(CC=C(Cl)Cl)c(C)c2c1`, for which the “activity change, negative = inhibition” value is 7.58% [at 46.1 µM]. In the case of `CN(Cc1ccccc1)C(=O)C(=O)c1cn(CC(=O)N2CCCC2)c2ccccc12`, the “activity change, negative = inhibition” value was 8.79% [at 46.1 µM]. In the case of `CC(NC(=O)COC(=O)c1ccc2ccccc2n1)c1ccccc1` (stereo unspecified), the “activity change, negative = inhibition” value is -0.241%. The same measure, in the same setting: under `Cc1ccc(NC(=O)C(C)OC(=O)C2CC3CCCC(C2)C3=O)cc1S(=O)(=O)N1CCOCC1` (stereo unspecified) stands 19.8%. For the molecule `CN1CCOC1c1ccc(C2OCCN2C)cc1` (stereo unspecified), the “activity change, negative = inhibition” value is 1.02%. Take `O=C(COC(=O)c1ccc(Oc2ccccc2)cc1)Nc1nnc(-c2ccccc2)o1`: the “activity change, negative = inhibition” value is -22%. For the molecule `Cc1oc2ccc(O)c(CN3CCCCC3)c2c1C(=O)Nc1cccc(C(F)(F)F)c1`, the Potency was 10 µM (active).

As to `O=C1OC(Cc2ccccc2)C(c2ccccc2)C1=O` (stereo unspecified), the “activity change, negative = inhibition” value was 3.11%. With `COc1cc(CN2CC(C)CC(C)C2)cc([N+](=O)[O-])c1O` (stereo unspecified), the “activity change, negative = inhibition” value is 6.01%. Turning to `Cc1cc(C)cc(OCC(=O)Nc2nc3ccc([N+](=O)[O-])cc3s2)c1`, the “activity change, negative = inhibition” value was 16.2%. Same read-out and setting: for `CC1CCCCC1NC(=O)c1cn(C)c2ccc(S(=O)(=O)N3CCOCC3)cc2c1=O` (stereo unspecified) the value was 19% [at 46.1 µM]; for `COc1ccc(C(=O)Nc2ccccc2C(=O)N2CCN(c3ccccc3)CC2)cc1`, 3.79%; for `COc1ccc(CCNC(=O)C(=O)NCC2OCCN2S(=O)(=O)c2cccs2)cc1OC` (stereo unspecified), 21.7%. Regarding `O=C(O)c1ccc(S(=O)(=O)c2ccccc2)s1`, the “activity change, negative = inhibition” value is 0.365% [at 46.1 µM]. On the same count and under the same terms, under `COC(=O)CC=C[C@@H](C)[C@H](NC(=O)OCC(Cl)(Cl)Cl)c1ccc2ccccc2c1` stands -17.9% [at 14.2 µM]; under `CCn1c(=O)c2cc(C(=O)NCCc3ccc(Cl)cc3)sc2c2ccccc21`, 8.62% [at 46.1 µM]; under `COc1ccc(NC(=O)N2CCCC2C(=O)NCc2ccccc2Cl)cc1` (stereo unspecified), 0.978%. Take `Cn1c(Cc2cccc3ccccc23)nnc1SCC(=O)N1CCN(c2cccc(Cl)c2)CC1`: the Potency is 12.6 µM (active). As to `COC(=O)CC(CC(=O)OC)n1cccc1`, the “activity change, negative = inhibition” value is 28.2%. For the molecule `CN(C)CCn1c2c(c(SCC(=O)Nc3ccccc3C(F)(F)F)nc1=O)CCCC2`, the “activity change, negative = inhibition” value was 28.8%. The same measure, in the same setting: under `COc1ccc(Cl)cc1NC(=O)CN1CCN(C(=O)N2CCOCC2)CC1` stands 24.5%; under `O=C(O)c1cc2c(cc1NC(=O)c1c(F)cccc1Cl)OCCCO2`, 2.18% [at 46.1 µM]. As for `COCCCNCCOCCOc1ccc(Cl)cc1Br`, the Potency is 11.6 µM (active).

As to `CCN(Cc1ccccc1)C(=O)Cc1ccc(OC)c(S(=O)(=O)N2CCOCC2)c1`, the “activity change, negative = inhibition” value is -9.98%. Take `Cc1[nH]c(C)c(S(=O)(=O)N2CCC(C)CC2)c1C(=O)N1CCCC1`: the “activity change, negative = inhibition” value is 8.85% [at 46.1 µM]. As for `CCOc1ccc(CCNC(=O)Cn2nc(CC)n3c(cc4sc(CC)cc43)c2=O)cc1OCC`, the Potency result was “inactive”.

For `COc1ccc(-c2nn(-c3ccccc3)cc2CN2CCCO2)c(F)c1`, the Potency entry is “inactive”. With `Cc1ccc2nc(SCC(=O)N3CCN(c4ccccc4)CC3)nc(=O)n2c1`, the “activity change, negative = inhibition” value was 20.2% [at 46.1 µM].

For `CC(OC(=O)c1ccc(-n2cnnn2)cc1)C(=O)NCc1ccccc1` (stereo unspecified), the “activity change, negative = inhibition” value is -25% [at 46.1 µM]. On to `Cc1ccc(NNC(=O)c2c(F)cccc2Cl)cc1Cl`, for which the “activity change, negative = inhibition” value is -18.7% [at 46.1 µM]. On the same count and under the same terms, for `Cc1ccc(C)c(SCc2nc3sc(C(=O)O)c(C)c3c(=O)[nH]2)c1` the value was 3.14% [at 46.1 µM].

Regarding `COc1ccc(CCNC(=S)N2CCN(S(=O)(=O)c3ccc(Cl)cc3)CC2)cc1`, the “activity change, negative = inhibition” value was -1.3%. Take `COC(=O)C/C=C/[C@@H](C)[C@@H](/C=N/OC[C@@H](O)[C@H]1O[C@@H]2OC(C)(C)O[C@@H]2[C@H]1O)OC`: the “activity change, negative = inhibition” value is 21.9% [at 14.2 µM]. The same measure, in the same setting: for `O=C(COC(=O)c1ccc([N+](=O)[O-])cc1Cl)NC(=O)c1ccccc1` the value was 11.8%. The same measure, in the same setting: for `CCOc1ccc(NC(=O)CSc2c3c(nc4ccccc24)CCCC3)cc1` the value was 3.83% [at 46.1 µM]. On to `Cc1ccccc1CN1CCNC(=O)C1CC(=O)NCCC1=CCCCC1` (stereo unspecified), for which the “activity change, negative = inhibition” value was -26%. The same measure, in the same setting: for `COc1cccc(N(CC(=O)NC2CCCCCC2)S(=O)(=O)c2ccccc2)c1` the value was 15.1%. `Cc1noc(/C=C/c2ccco2)c1S(=O)(=O)N1CCC(C(=O)Nc2ccc(Cl)cn2)CC1`: the Potency was 6.51 µM (active). As for `COc1cccc(-c2nc3cc(C)ccc3o2)c1`, the Potency was 6.31 µM (active). With `COc1ccc(-c2nn(-c3ccccc3)cc2/C=C\C(=O)N2CCOCC2)cc1[N+](=O)[O-]`, the “activity change, negative = inhibition” value was 15.3% [at 46.1 µM].

As for `c1ccc(-c2ccccc2OCCN2CCCCC2)cc1`, the Potency is 14.6 µM (active). Regarding `CCOc1ccc(CCNC(=O)COC(=O)c2c(OC)cccc2OC)cc1OCC`, the “activity change, negative = inhibition” value is -14.9%. Take `CCN(CCCNC(=O)CSc1cc(=O)n(C)c2cc(Cl)ccc12)Cc1ccccc1`: the Potency was 11.2 µM (active).
